{"source": "the OligoGym collection", "data": [{"target": "TAS1R2", "test": "pooled miR-30 sensor sort-seq; sequence = guide strand", "conditions": "shRNA", "values": [{"sequence": "TAGCACACATCCACGATCTCAT", "sensor-assay potency score (higher = more potent)": 0.125}, {"sequence": "TAGGCAGACATGAAGGTGCAGA", "sensor-assay potency score (higher = more potent)": -0.389}, {"sequence": "TTGTTGATCTCCTCCACCGCAA", "sensor-assay potency score (higher = more potent)": -0.437}, {"sequence": "TAGAAGAGGATCATGTAGCACT", "sensor-assay potency score (higher = more potent)": -0.0652}, {"sequence": "TAGGACCACTCGTTATTCGGGC", "sensor-assay potency score (higher = more potent)": -0.986}, {"sequence": "TTGTCTCGCAGCTCATCGCTGA", "sensor-assay potency score (higher = more potent)": -0.453}, {"sequence": "TAGAAGGTCATGCTGAGGGTGA", "sensor-assay potency score (higher = more potent)": -0.126}, {"sequence": "TTGCAGGTATAGCTCTGGCTGG", "sensor-assay potency score (higher = more potent)": -1.05}, {"sequence": "TAGACCGCAGAGTACACGCTGT", "sensor-assay potency score (higher = more potent)": -0.157}, {"sequence": "TTCATCTTCAGTGTGGTTGAGG", "sensor-assay potency score (higher = more potent)": -0.161}, {"sequence": "ATAGGTGTCGCTGCTCACCAGC", "sensor-assay potency score (higher = more potent)": -0.83}]}, {"target": "TAS2R31", "test": "pooled miR-30 sensor sort-seq; sequence = guide strand", "conditions": "shRNA", "values": [{"sequence": "TTCTTTTGTCCGTACAATCTCT", "sensor-assay potency score (higher = more potent)": -0.58}, {"sequence": "TACAGTCGCATCTGAAAGGTAC", "sensor-assay potency score (higher = more potent)": -0.71}, {"sequence": "TTACAGTCGCATCTGAAAGGTA", "sensor-assay potency score (higher = more potent)": -0.265}, {"sequence": "TAGAACCACTACCACACTGGAA", "sensor-assay potency score (higher = more potent)": -1.01}, {"sequence": "AATAGAACCACTACCACACTGG", "sensor-assay potency score (higher = more potent)": 0.475}, {"sequence": "TCCAATAACAAATAGAACCACT", "sensor-assay potency score (higher = more potent)": -1.14}, {"sequence": "TTAACAGCAAAAAACATAGCAG", "sensor-assay potency score (higher = more potent)": -0.409}, {"sequence": "TTGATCTTCCAAGTCAAGTTTC", "sensor-assay potency score (higher = more potent)": -0.849}, {"sequence": "TAACAGCAAAAAACATAGCAGG", "sensor-assay potency score (higher = more potent)": -0.785}, {"sequence": "TTTTGTCCGTACAATCTCTTTC", "sensor-assay potency score (higher = more potent)": -0.469}]}, {"target": "TBC1D10A", "test": "pooled miR-30 sensor sort-seq; sequence = guide strand", "conditions": "shRNA", "values": [{"sequence": "TTCTGCTGTAACTTCACCTTGC", "sensor-assay potency score (higher = more potent)": 0.827}, {"sequence": "TTTCTCGCTGTAGTAGCCGGGC", "sensor-assay potency score (higher = more potent)": -0.648}, {"sequence": "TTCACAGAAGAACATGTCCCAG", "sensor-assay potency score (higher = more potent)": -0.889}, {"sequence": "ATCGCCTCCAGTTTCTCGCTGT", "sensor-assay potency score (higher = more potent)": -0.233}, {"sequence": "TTGCTCAGCAGGCATATGCATG", "sensor-assay potency score (higher = more potent)": -1.58}, {"sequence": "TTGTGCTTCTTGGCCATCCATT", "sensor-assay potency score (higher = more potent)": -1.02}, {"sequence": "TTTTACACAAAGAACACCCCAC", "sensor-assay potency score (higher = more potent)": 0.708}, {"sequence": "TTGTTGAGCATGTCCAGCCACT", "sensor-assay potency score (higher = more potent)": -1.14}, {"sequence": "TCACAGAAGAACATGTCCCAGA", "sensor-assay potency score (higher = more potent)": -0.251}, {"sequence": "TTGGGGGCTGAGTCCTTCGGGG", "sensor-assay potency score (higher = more potent)": -1.22}, {"sequence": "TTGAGCATGTCCAGCCACTTGG", "sensor-assay potency score (higher = more potent)": -0.533}, {"sequence": "TTCTGCATCCAAGATAGCCTTG", "sensor-assay potency score (higher = more potent)": -0.737}]}, {"target": "TBC1D7", "test": "pooled miR-30 sensor sort-seq; sequence = guide strand", "conditions": "shRNA", "values": [{"sequence": "TTGCTCACGATCGCGTCTGAGC", "sensor-assay potency score (higher = more potent)": -1.01}, {"sequence": "TTTAATTGGTTCACAAAGCGTC", "sensor-assay potency score (higher = more potent)": -0.134}, {"sequence": "TTGTTATCTTCTCTGCACTGTT", "sensor-assay potency score (higher = more potent)": -0.778}, {"sequence": "TTCTTTTCTTCAACTCCACGAA", "sensor-assay potency score (higher = more potent)": -0.5}, {"sequence": "TTACGATACATCATCACCTTGG", "sensor-assay potency score (higher = more potent)": 0.3}, {"sequence": "TCAAGTATTGTTCAAACGCTTT", "sensor-assay potency score (higher = more potent)": -1.28}, {"sequence": "TTTGTTATCTTCTCTGCACTGT", "sensor-assay potency score (higher = more potent)": 0.575}]}]}
